Assay results as given in PubChem BioAssay AID1490 (National Center for Advancing Translational Sciences (NCATS), 2009).
Where “and” joins values, the source holds several entries; their conditions need not be identical. Equal entries are not always repeated. The whole screen tested about 310,000 compounds, of which about 11,000 (3.5%) were called active. About 4% were inconclusive and are not listed. This excerpt belongs to a sample that is enriched for actives. A number with no mark means an inactive call. Calls follow the shape of the dose curve; as a rule, active = well fitted inhibition curve with a large enough effect; inconclusive = small, poorly fitted or top-dose-only effect, or another doubt; inactive = no such curve, though single readings can be large or run the other way.

molecular target: 4'-phosphopantetheinyl transferase ffp (Bacillus subtilis) (UniProt Q9F4F7); test: qHTS Assay for Inhibitors of Bacillus subtilis Sfp phosphopantetheinyl transferase (PPTase); settings: Biochemical Sfp PPTase activity;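 also: the enzyme is Sfp with the accession as filed and its product quenches rhodamine fluorescence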;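 as to largest response in the series, negative = inhibition: 0% = enzyme reaction without inhibitor and -100% = no enzyme wells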
How it was run: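 Compounds were incubated with enzyme (final 15 nM) for 15 min at room temperature before substrate addition started the reaction. Fluorescence at 525 nm excitation, 598 nm emission was recorded immediately and after 30 minutes.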
Potency is read from the fitted curve at half-maximal effect.

Row | SMILES | largest response in the series, negative = inhibition | Potency
1 | O=C(CSc1ncccn1)NCCc1ccccc1 | 18.5% | 
2 | COc1ccccc1Oc1ccc(N2CC(C(=O)OCC(=O)c3ccc(F)cc3)CC2=O)cc1 (centres undefined) | -1.84% | 
3 | Cc1ccc(-c2n[nH]c(=S)n2/N=C/c2cc3c(cc2[N+](=O)[O-])OCO3)cc1 | -22.6% | 
4 | Cc1ccc(C(=O)CNc2ccc(F)cc2)cc1 | -8.3% | 
5 | CCCOC(=O)Nc1sc2c(c1C(=O)OCC)CCC2 |  | 14.1 µM (active)
6 | CC(=O)Nc1ccc(/C=N/NC(=O)c2cccs2)cc1 | 9.99% | 
7 | O=C1COc2ccc(S(=O)(=O)NCCc3ccc(Cl)cc3)cc2N1 | 13.2% | 
8 | COc1ccc(N2CCN(Cc3cc(=O)oc4ccc5ccccc5c34)CC2)cc1 | 4.08% | 
9 | CN(C)S(=O)(=O)N1CCC(Oc2cccc(C(=O)NCCCC3CCCC3)c2)CC1 | -2.01% | 
10 | O=C(CCNC(=O)C1CCN(S(=O)(=O)c2ccccc2)CC1)NC1CC1 | 5.65% | 
11 | NS(=O)(=O)c1ccc(CCNC(=O)Nc2ccc(Cl)cc2)cc1 | 7.27% | 
12 | COc1ccc(NC(=O)C2CCC(CNC(=O)[C@@H]3Cc4ccccc4CN3)CC2)cc1 (some centres undefined) | 7.97% | 
13 | CCOc1ccccc1NC(=S)NC(=O)CCc1ccccc1 | -1.83% | 
14 | CCOC(=O)C1CCCN(CCSc2ccc(C)cc2)C1 (centres undefined) | 12.5% | 
15 | O=c1[nH]c(=O)c2nc3ccccc3nc2[nH]1 | 8.31% | 
16 | CCC(c1nnnn1Cc1ccco1)N(CCc1ccccc1)Cc1cc2cccc(C)c2[nH]c1=O (centres undefined) |  | 25.1 µM (active)
17 | N#C/C(=C/c1ccc(N2CCOCC2)o1)C(=O)N1CCOCC1 |  | 56.2 µM (active)
18 | CCOc1ccc(N2C(=O)/C(=C/c3ccc(C)o3)N(C)C2=S)cc1 |  | 3.98 µM (active)
19 | CCOc1cc2[nH]c(=S)n(CCN3CCCCC3C)c(=O)c2cc1OCC (centres undefined) | -4.39% | 
20 | CC(CN1CCOCC1)OC(=O)c1ccc(C(C)(C)C)cc1 (centres undefined) | -0.906% | 
21 | Cc1csc(NC(=O)Nc2ccccc2[N+](=O)[O-])n1 | -6.55% | 

Row | SMILES | largest response in the series, negative = inhibition | Potency
22 | Brc1ccc(-c2csc(N/N=C/c3ccc4c(c3)OCO4)n2)cc1 |  | 2.82 µM (active)
23 | CCOC(=O)c1ccc(NC(=O)CNC(=O)c2ccco2)cc1 | 7.8% | 
24 | O=S(=O)(c1ccccc1)N(Cc1cccc(F)c1)c1ccccc1 | 13.8% | 
25 | COc1ccc(CNc2ncncc2-c2ccccc2C)c(OC)c1 | -23.8% | 
26 | O=C(Cc1ccc(Cl)cc1)NC1CCS(=O)(=O)C1 (centres undefined) | 11.6% | 
27 | CCOc1ccc(N(CC(=O)Nc2ccccc2F)S(=O)(=O)c2c(C)[nH]c(=O)[nH]c2=O)cc1 | 9.89% | 
28 | COc1ccc(/C(O)=C2/C(=O)C(=O)N(CCCN(C)C)C2c2ccccc2)cc1OC (centres undefined) | 6.96% | 
29 | FCOC(C(F)(F)F)C(F)(F)F | 11.5% | 
30 | CC(C)c1ccc(NC(=O)Cn2ncc3ccccc32)cc1 | 13.4% | 
31 | COc1ccc(CCNCc2c(-c3ccccc3)n(C)c3ccccc23)cc1 |  | 79.4 µM (active)
32 | Cc1ccc(Cn2c(C)nc3c(c2=O)c2nc4ccccc4nc2n3Cc2ccco2)cc1 | 18.1% | 
33 | Cc1ccc(NS(=O)(=O)c2ccc(-c3ccc(=O)[nH]n3)o2)c(C)c1 | 23.5% | 
34 | CN(CCO)S(=O)(=O)c1ccc2c(c1)C(=O)c1cc(S(=O)(=O)N(C)CCO)ccc1-2 | 0.575% | 
35 | Cn1c(Cn2nnc3ccccc32)nnc1SCC(=O)c1ccccc1F |  | 50.1 µM (active)
36 | CC(=O)c1c(C)[nH]c(C(=O)Nc2cc(S(=O)(=O)N(C)C)ccc2C)c1C |  | 79.4 µM (active)
37 | CC(C)(C)NCCCOc1ccc(Cl)cc1C(C)(C)C |  | 50.1 µM (active)
38 | OCCN1CCN(c2nnc(-c3ccccc3)c3ccccc23)CC1 | 21.7% | 
39 | Cc1ccc(S(=O)(=O)N2CCC(C(=O)NCC3CCCO3)CC2)cc1 (centres undefined) | 21.8% | 
40 | CCOC(=O)Cc1csc(NC(=O)CSc2ccc(Br)cc2)n1 | 11.6% | 
41 | COc1ccc(OCc2cc(C(=O)N3CCCC3)no2)c2ccccc12 | -21.1% | 
42 | CCOC(=O)COn1c(=O)c(-c2ccc(OCC)cc2)[n+]([O-])c2ccccc21 | 1.13% | 

Row | SMILES | largest response in the series, negative = inhibition | Potency
43 | Cc1c(C)c(C)c2[nH]c(=S)[nH]c2c1C | 7.86% | 
44 | COc1cc(/C=C2\SC(=O)NC2=O)ccc1OCc1ccc(Cl)nc1 | -9.24% | 
45 | CN(C)c1nc(NN)nc(Nc2ccc(F)cc2)n1 | -5.52% | 
46 | COc1ccc(/C=C(\C#N)c2c[nH]c3ccccc23)cc1 | 10.3% | 
47 | Cc1cc(C)cc(OCC(=O)NC(C)c2ccccc2)c1 (centres undefined) | -3.71% | 
48 | CSc1nccc(NC(=O)c2ccc(C(C)(C)C)cc2)n1 | -8.43% | 
49 | COC(=O)CCc1ccccc1S(=O)(=O)N(CCC(=O)OC)Cc1ccccc1 | -14.7% | 
50 | N#C/C(=C\c1ccc(O)c(O)c1)C(=O)NCc1ccccc1 | -22.3% and -19.4% | 
51 | Cc1cc(-c2n[nH]c(=S)n2/N=C/c2ccco2)n[nH]1 |  | 79.4 µM (active)
52 | O=S(=O)(/N=C(/Nc1ccccn1)c1ccccc1)c1ccc(Cl)cc1 | 27.1% | 
53 | COC(=O)C1=C(N)Oc2cc(C)[nH]c(=O)c2C1c1ccc(Cl)cc1 (centres undefined) | 1.3% | 
54 | FC(F)(F)c1nnc2c3ccccc3c(Cl)nn12 | 10.4% | 
55 | Cc1sc2nc(SCCO)n(-c3ccccc3)c(=O)c2c1C | 27.7% | 
56 | Cc1ccc(-c2ccnc3[nH]n(-c4ccccc4)c(=O)c23)cc1 | 9.66% | 
57 | O=C(CSc1ncn[nH]1)Nc1ccnc2ccccc12 | 12.4% | 
58 | COc1ccc(CNC(=O)C2CCN(C(=O)c3ccccc3)CC2)cc1 | 8.47% | 
59 | O=C(CN1C(=O)COc2ccc(Cl)cc21)N1CCOCC1 | 9.91% | 
60 | O=C(CN1CCCCCC1)Nc1c(Cl)cc(Cl)cc1Cl | 6.16% | 
61 | CCCc1nc2c(c(=O)c3ccccc3n2C)c(=O)n1-c1cc(C)cc(C)c1 | -11.4% | 
62 | CCOCCCNC(=S)Nc1ccc2nc(N3CCN(CC)CC3)cc(C)c2c1 | 10.7% | 
63 | COc1ccc(CNC(=O)C(c2ccc(O)cc2)N(Cc2ccco2)C(=O)c2snc(C(N)=O)c2N)cc1 (centres undefined) | 8.78% | 

Row | SMILES | largest response in the series, negative = inhibition | Potency
64 | Cc1ccc(CNC(=O)C2(C(F)(F)F)C/C(=C\Cc3ccccc3)CCCO2)o1 (centres undefined) |  | 35.5 µM (active) and 50.1 µM (active)
65 | COc1cc(CNCc2ccc(OC)c3ccccc23)cc(OC)c1OC | -22.2% | 
66 | Cc1ccc(SC(CC(=O)c2ccc(C(C)(C)C)cc2)C(=O)O)cc1 (centres undefined) |  | 28.2 µM (active)
67 | COCCCNC(=O)C1CC(=O)N(CCc2ccccc2)C1 (centres undefined) | 9.12% | 
68 | Cc1ccc(OCCCn2c(=O)oc3ccccc32)cc1 | -10.3% | 
69 | COc1ccc(OC)c(-c2c(=O)n(OCc3ccccc3Br)c3ccccc3[n+]2[O-])c1 | 9.79% | 
70 | O=C(COc1ccc(Cl)cc1Cl)N/N=C/c1ccccn1 | -29.7% | 
71 | c1coc(CNc2ncnc3ccccc23)c1 | 8.96% | 
72 | C=CCn1c(SCc2csc(C)n2)nc2scc(-c3ccc(C)o3)c2c1=O |  | 11.2 µM (active)
73 | O=C(NCCc1ccccc1)c1ccc2c(c1)N(Cc1ccccc1)CCS2 | 5.03% | 
74 | COc1ccc(CN2CCC(=O)c3ccccc3S2(=O)=O)cc1 | -5.49% | 
75 | CCOC(=O)N1CCN(S(=O)(=O)N2CCCC(C(=O)NCCCN3CCC(C)CC3)C2)CC1 (centres undefined) | 6.69% | 
76 | Nc1nnnn1CC(=O)N/N=C/c1ccc(-c2cccc(Cl)c2)o1 |  | 25.1 µM (active)
77 | O=[N+]([O-])c1cccc(/C=N/Nc2ncc(Br)cn2)c1 | 16.8% | 
78 | COCCN(C(=O)CCC(=O)Nc1nccs1)C(C(=O)NCCC(C)C)c1ccc(F)cc1 (centres undefined) | 9.51% | 
79 | COc1cc(NC(=O)CN2C(=O)NC(C)(c3ccc(OC(F)F)cc3)C2=O)cc(OC)c1OC (centres undefined) | 17.8% | 
80 | O=C(O)[C@@H](S)[C@H](S)C(=O)O |  | 1.12 µM (active)
81 | CC1CCN(C(=S)NC(=O)c2ccccc2Br)CC1 | 14.1% | 
82 | COCCOC(=O)C1=C(C)NC(=O)NC1c1cc2c(cc1Br)OCO2 (centres undefined) | 10.6% | 
83 | CC(C)c1ccc(-c2nn[nH]n2)cc1 | 21.7% | 
84 | O=C(Nc1ccccc1)Nc1ccc(C(F)(F)F)cn1 | 11.2% | 
